The record followed here is PubChem BioAssay.

Each structure is given as a SMILES string. Active and inactive are the calls of the source.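 The calls were made as follows, unless noted: active = visually confirmed hit in the image check and inhibition above 20%; inconclusive = visually confirmed hit but inhibition not above 20%; inactive = no visual hit in the image check.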

The nature of assay [1]: inhibitors of TNFa-induced NFkB p65 translocation, primary screen, imaging, HUVEC, MLSMR starter and 10KST1 sets (AID 438;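 active = inhibition above 20% together with a positive visual image hit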;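 also: compound added about 3h40 before a 20 min TNFalpha stimulation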;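 as to inhibition: signal is the nuclear over cytoplasmic p65 intensity ratio per well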). To be noted: HUVEC TNFa-induced p65 nuclear translocation; cell count: measured here: nuclei count (cytotoxicity indicator), at 2.08 µM; inhibition: at 2 µM, stronger effect = higher value, 0% TNFa-plus-vehicle, 100% no-TNFa wells.
A short description of assay [2]: inhibitors of mutant huntingtin aggregation, primary screen, imaging, exon1htt(103Q)mCFP cells, high-content imaging (AID 483;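 active = visual image review flags a hit and inhibition of aggregation exceeds 20%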;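 also: compound exposure lasted 3 days before fixation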;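 as to nuclei count: percent of the per-plate median nuclei count of sample wells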). Particulars: exon1htt(103Q)mCFP cell line, aggregate imaging, at 2 µM; inhibition of aggregation: stronger effect = higher value; nuclei count: measured here: cell count, toxicity.
Assay [3] in a line: inhibitors of E-selectin induction by TNFa, primary screen, imaging, HUVEC, immunofluorescence, MLSMR starter and 10KST1 sets (AID 487).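 As to inhibition: signal is fraction of cell area covered by stained E-selectin grains.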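 As to nuclei count: 100% = median nuclei count of all wells on the same plate.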 To be noted: HUVEC TNFalpha-induced E-selectin immunofluorescence imaging, at 2 µM; inhibition: stronger effect = higher value; nuclei count: measured here: cell number, toxicity.
Assay [4] has as its target Voltage-gated potassium channel subunit beta-2 (Rattus norvegicus) (UniProt P62483). Kind of assay: KvBeta enzyme negative modulators, primary screen, biochemical, NADPH fluorescence (AID 622;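 active = fluorescence slope higher than the sample average by over 3 SD, cut at about -0.22 in these data, passing the limit was not always enough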;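 also: slope of raw intensity against log time taken from 70 to 1610 s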). Particulars: recombinant KvBeta, 4-cyanobenzaldehyde reduction, at 10 µM, stronger effect = higher value.
Assay [5] shares this target. As to the kind of experiment: KvBeta positive modulators, primary screen, biochemical, NADPH fluorescence (AID 623;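 active = NADPH fluorescence slope more negative than the mean of all samples by about 3 SD, 99.7% confidence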;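 also: fluorescence intensity change per second fitted from 20 to 320 s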). To be noted: Recombinant KvBeta, NADPH fluorescence decrease slope, 10 min; at 10 µM; stronger effect = lower value.
Assay [6] addresses Alpha-2C adrenergic receptor (Homo sapiens) (UniProt P18825). As to the kind of experiment: modulators of alpha2C/GIRK thallium flux, primary screen, cell-based, HEK293 alpha2C/GIRK1/2 (AID 624;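 active = fluorescence slope after compound addition differing from the mean of all screened samples at 99.7% confidence, in either direction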;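 also: slope of fluorescence ratio to pre-addition baseline per second over 15 to 24 s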). Particulars: thallium flux BTC fluorescence, at 10 µM, actives lie on both sides.
Assay [7] in a line: inhibitors of Sendai virus-induced IRF3 signaling, primary screen, TLR/RLR signaling modifier project, cell-based, Sendai virus stimulus, luciferase, 10K MLSCN set (AID 602276;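 active = inhibition at or above 50% at 10 µM; inactive = inhibition below 50%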;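 also: firefly luciferase from ISG56 promoter only with Renilla not read in this screen; 0% = Sendai virus plus DMSO and 100% = medium plus DMSO without virus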). Particulars: HEK293 RL24 IRF3 luciferase reporter, at 10 µM, stronger effect = higher value.
Assay [8] in a line: inhibitors of poly I:C-induced TLR3 signaling, primary screen, cell-based, poly I:C stimulus, luciferase, 10K MLSCN set (AID 602277;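 active = inhibition of the reporter signal at or above 50%; inactive = inhibition below 50%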). Particulars: HEK293-TLR3 RL24 IRF3 luciferase reporter, at 10 µM, stronger effect = higher value. A general note: Reporter assays use an easily measured gene product as a stand-in for the process of interest.

Sequence of Alpha-2C adrenergic receptor (Homo sapiens) (P18825 whole entry, looked up): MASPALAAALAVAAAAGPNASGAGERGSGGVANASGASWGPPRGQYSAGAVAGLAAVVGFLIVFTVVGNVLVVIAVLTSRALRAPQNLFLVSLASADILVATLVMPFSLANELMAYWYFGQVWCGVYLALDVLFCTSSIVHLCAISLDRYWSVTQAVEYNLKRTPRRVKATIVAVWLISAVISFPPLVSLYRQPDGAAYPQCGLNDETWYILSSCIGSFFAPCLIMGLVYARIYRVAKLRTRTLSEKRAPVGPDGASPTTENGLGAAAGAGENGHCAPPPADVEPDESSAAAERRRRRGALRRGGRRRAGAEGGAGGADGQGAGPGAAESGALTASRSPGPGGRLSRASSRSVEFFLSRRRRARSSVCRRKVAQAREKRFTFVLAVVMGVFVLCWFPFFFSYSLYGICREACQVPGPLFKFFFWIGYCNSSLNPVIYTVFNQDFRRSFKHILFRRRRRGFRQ
Sequence of Voltage-gated potassium channel subunit beta-2 (Rattus norvegicus) (P62483 whole entry, looked up): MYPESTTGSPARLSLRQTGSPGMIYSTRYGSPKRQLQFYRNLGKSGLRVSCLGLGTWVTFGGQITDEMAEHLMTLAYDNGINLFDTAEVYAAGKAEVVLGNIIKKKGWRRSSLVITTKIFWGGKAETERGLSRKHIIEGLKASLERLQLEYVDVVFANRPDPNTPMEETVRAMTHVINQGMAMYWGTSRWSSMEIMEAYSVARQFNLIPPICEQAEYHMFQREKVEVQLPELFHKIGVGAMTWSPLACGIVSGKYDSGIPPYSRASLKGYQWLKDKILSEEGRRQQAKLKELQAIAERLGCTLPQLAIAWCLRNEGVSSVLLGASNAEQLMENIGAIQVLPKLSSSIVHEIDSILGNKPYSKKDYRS

Usually inhibition stands for the change of the read-out against control, counted positive when it falls. With `COc1ccc(-n2c(=O)cc(N3CCN(Cc4ccccc4)CC3)[nH]c2=O)cc1`, the cell count in assay [1] came to 672. For the same compound, the inhibition was -2.4% (inactive) in assay [1], 26.6% (inactive) in assay [3], 12.1% (inactive) in assay [7] and 18.9% (inactive) in assay [8]. The inhibition of aggregation in assay [2] was -0.4% (inactive). Moreover, the nuclei count in assay [2] came out at 119%; in assay [3] it was 108%. The fluorescence slope in assay [4] is -0.621 (inactive). The NADPH fluorescence slope in assay [5] was 1.9e-05 (inactive). In assay [6], the slope was 0.00623 (inactive).

As to `CCOC(=O)c1[nH]c(C)c(C(=O)Nc2ccc(C)cc2C)c1C`, the cell count in assay [1] is 505. The inhibition in assay [1] was 5.8% (inactive); in assay [3] it was -53.4% (inactive); in assay [7], 1.87% (inactive); in assay [8], 16.3% (inactive). Further, the inhibition of aggregation in assay [2] was 20.1% (inactive). For the same compound, the nuclei count worked out at 36.6% in assay [2] and 103% in assay [3]. Further, the fluorescence slope in assay [4] is -0.585 (inactive). In addition, the NADPH fluorescence slope in assay [5] was -1.3e-05 (inactive). Besides, in assay [6], the slope was 0.00666 (inactive).

Turning to `CCN(CC)C(=O)Cn1ncc2c1-c1ccccc1OC2`, in assay [1], the cell count is 597. Moreover, the inhibition in assay [1] was 0.5% (inactive); in assay [3], -54.6% (inactive); in assay [7] it was 7.79% (inactive); in assay [8] it was 16.3% (inactive). Besides, the inhibition of aggregation in assay [2] was -64.7% (inactive). Also, the nuclei count in assay [2] was 102%; in assay [3], 123%. The fluorescence slope in assay [4] was -0.588 (inactive). Further, the NADPH fluorescence slope in assay [5] was -4.7e-05 (inactive). Moreover, the slope in assay [6] is 0.00665 (inactive).

As for `C=CCc1ccccc1OCC(O)CN1CCN(Cc2ccc3c(c2)OCO3)CC1` (centres undefined), the cell count in assay [1] was determined as 321. The inhibition in assay [1] was 4.5% (inactive); in assay [3] it was -2% (inactive); in assay [7], 10.6% (inactive); in assay [8] it was 1.32% (inactive). Also, in assay [2], the inhibition of aggregation was -3.4% (inactive). Besides, the figures for the nuclei count in assay [2] and in assay [3] were 91.2% and 91.6%, respectively. The fluorescence slope in assay [4] was -0.457 (inactive). The NADPH fluorescence slope in assay [5] was 1.5e-05 (inactive). The slope in assay [6] is 0.0057 (inactive).

As for `Cc1cccc(NC(=O)c2oc3c(c2C)C(=O)CC(C)(C)C3)n1`, the cell count in assay [1] amounted to 256. The inhibition in assay [1] is -4% (inactive); in assay [3], -63.6% (inactive); in assay [7], -18% (inactive); in assay [8], -30.8% (inactive). Moreover, the inhibition of aggregation in assay [2] was -4.5% (inactive). Besides, the nuclei count in assay [2] came to 90.8%; in assay [3] it was 93.5%. Also, the fluorescence slope in assay [4] is -0.403 (inactive). Moreover, the NADPH fluorescence slope in assay [5] is -7.1e-05 (inactive). In addition, the slope in assay [6] was 0.00548 (inactive).

For the compound `CC(C)(C)NC(=O)CC(CC(=O)O)c1ccccc1` (centres undefined), the cell count in assay [1] is 584. Also, the inhibition is 2.9% (inactive) in assay [1], -30.6% (inactive) in assay [3], 12.7% (inactive) in assay [7] and 37.3% (inactive) in assay [8]. For the same compound, in assay [2], the inhibition of aggregation is -4.2% (inactive). Besides, the figures for the nuclei count in assay [2] and in assay [3] were 85.7% and 109%, respectively. Moreover, in assay [4], the fluorescence slope is -0.539 (inactive). Further, in assay [5], the NADPH fluorescence slope is -3.4e-05 (inactive). Moreover, the slope in assay [6] is 0.008 (inactive).

As for `COc1nc(Oc2ccc(=O)n(C)n2)nc(N(C)C)n1`, in assay [1], the cell count is 420. Moreover, the inhibition in assay [1] was 1% (inactive); in assay [3], -52.1% (inactive); in assay [7] it was 6.15% (inactive); in assay [8], 12% (inactive). Further, the inhibition of aggregation in assay [2] is -5.2% (inactive). Further, the nuclei count in assay [2] is 116%; in assay [3] it was 110%. The fluorescence slope in assay [4] is -0.357 (inactive). Further, in assay [5], the NADPH fluorescence slope is -1.9e-05 (inactive). Moreover, the slope in assay [6] is 0.00579 (inactive).

Turning to `Cn1c(=O)c2c(nc(CN3CCN(c4ccccc4F)CC3)n2CCN2CCOCC2)n(C)c1=O`, in assay [1], the cell count is 317. The inhibition in assay [1] was -6.9% (inactive); in assay [3], -26.9% (inactive); in assay [7], 17.6% (inactive); in assay [8], 17.1% (inactive). The inhibition of aggregation in assay [2] is 13.3% (inactive). The results for the nuclei count in assay [2] and in assay [3] were 114% and 107%, respectively. Moreover, in assay [4], the fluorescence slope was -0.288 (inactive). In assay [5], the NADPH fluorescence slope is -2.7e-05 (inactive). For the same compound, in assay [6], the slope is 0.00647 (inactive).

As to `CC1(C)CC(=O)C=C(NCCN2CCN(C(=O)Nc3ccccc3)CC2)C1`, the cell count in assay [1] is 730. The inhibition in assay [1] was -5.8% (inactive); in assay [3], -2.1% (inactive); in assay [7] it was -1.55% (inactive); in assay [8], -0.835% (inactive). In addition, in assay [2], the inhibition of aggregation is 0% (inactive). In addition, the nuclei count in assay [2] is 99.6%; in assay [3], 109%. Besides, the fluorescence slope in assay [4] is -0.412 (inactive). Moreover, in assay [5], the NADPH fluorescence slope was -4.4e-05 (inactive). In addition, the slope in assay [6] was 0.0067 (inactive).

With `O=C(NCc1ccco1)C1CCN(c2ccc(N3CCOCC3)nn2)CC1`, the cell count in assay [1] was 633. The inhibition in assay [1] is 1.6% (inactive); in assay [3], -70.8% (inactive); in assay [7] it was -14.1% (inactive); in assay [8], -20.9% (inactive). Moreover, the inhibition of aggregation in assay [2] is 4.1% (inactive). For the same compound, the nuclei count in assay [2] is 92.4%; in assay [3], 110%. Moreover, the fluorescence slope in assay [4] was -0.387 (inactive). Further, the NADPH fluorescence slope in assay [5] was 8e-06 (inactive). For the same compound, in assay [6], the slope was 0.00458 (inactive).

As to `COc1ccccc1-c1cc2nc(C)c(CCC(=O)NCc3ccco3)c(C)n2n1`, the cell count in assay [1] was 688. For the same compound, the inhibition is -7.7% (inactive) in assay [1], -41.8% (inactive) in assay [3], 18.9% (inactive) in assay [7] and 16.6% (inactive) in assay [8]. For the same compound, the inhibition of aggregation in assay [2] was -15.4% (inactive). The nuclei count is 115% in assay [2] and 111% in assay [3]. Further, the fluorescence slope in assay [4] is -0.587 (inactive). Moreover, the NADPH fluorescence slope in assay [5] is -4.5e-05 (inactive). Also, the slope in assay [6] is 0.00963 (inactive).

In the case of `O=C(CCCn1c(=S)[nH]c2cc3c(cc2c1=O)OCO3)N1CCN(c2ccccc2F)CC1`, the cell count in assay [1] turned out to be 402. Further, the inhibition in assay [1] is -9.1% (inactive); in assay [3] it was 0.1% (inactive); in assay [7], 8.7% (inactive); in assay [8], -6.98% (inactive). The inhibition of aggregation in assay [2] was -7.6% (inactive). For the same compound, the nuclei count turned out to be 99.5% in assay [2] and 112% in assay [3]. The fluorescence slope in assay [4] is -0.501 (inactive). Further, the NADPH fluorescence slope in assay [5] is -4.7e-05 (inactive). The slope in assay [6] was 0.00637 (inactive).

Regarding `Fc1cccc(-c2cc3nc4c(c(N5CCN(c6cnccn6)CC5)n3n2)CCCC4)c1`, the cell count in assay [1] was found to be 468. In addition, the inhibition in assay [1] is -3.1% (inactive); in assay [3], -80.1% (inactive); in assay [7] it was -15.7% (inactive); in assay [8] it was -16.1% (inactive). Besides, the inhibition of aggregation in assay [2] is -5.2% (inactive). Moreover, the values for the nuclei count in assay [2] and in assay [3] were 101% and 100%, respectively. Further, the fluorescence slope in assay [4] was -0.622 (inactive). Also, the NADPH fluorescence slope in assay [5] is -2.7e-05 (inactive). Moreover, the slope in assay [6] was 0.00757 (inactive).

Consider `CCn1c(SCC(=O)Nc2cc(C)on2)nc2sc3c(c2c1=O)CCCC3`, for which the cell count in assay [1] was determined as 470. Moreover, the inhibition in assay [1] was -16.6% (inactive); in assay [3], -26.9% (inactive); in assay [7], -5.69% (inactive); in assay [8], 98.9% (active). Moreover, in assay [2], the inhibition of aggregation is 4% (inactive). For the same compound, the nuclei count amounted to 118% in assay [2] and 110% in assay [3]. In assay [4], the fluorescence slope was -0.4 (inactive). In assay [5], the NADPH fluorescence slope was 1.4e-06 (inactive). In assay [6], the slope is 0.00722 (inactive).
